Measured values from PubChem BioAssay (NCI).
Compounds without any hit were thinned out: in the full panel of roughly 83,000, 20% have a hit.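 The test compound was applied at a single concentration to cells in 96-well plates for 48 hours, and percent growth was recorded.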 Values without a mark were called inactive. Calls of active or inactive are those of the source. The calls were made as follows: active = growth percent below 10; inactive = the rest.

Tests used:
Test in all cases: NCI-60 one-dose screen, 48 h (100 = growth as untreated, 0 = no growth, -100 = all killed)
Conditions in all cases: 10 µM unless noted
HCT-15 colon = tested on: HCT-15 colon
HT29 colon = tested on: HT29 colon
SNB-75 CNS = tested on: SNB-75 CNS
SNB-19 CNS = tested on: SNB-19 CNS
U251 CNS = tested on: U251 CNS
PC-3 prostate = tested on: PC-3 prostate
SK-MEL-5 melanoma = tested on: SK-MEL-5 melanoma
UACC-62 melanoma = tested on: UACC-62 melanoma
LOX IMVI melanoma = tested on: LOX IMVI melanoma
SK-MEL-28 melanoma = tested on: SK-MEL-28 melanoma

| Structure (SMILES) | growth (HCT-15 colon) | growth (HT29 colon) | growth (SNB-75 CNS) | growth (SNB-19 CNS) | growth (U251 CNS) | growth (PC-3 prostate) | growth (SK-MEL-5 melanoma) | growth (UACC-62 melanoma) | growth (LOX IMVI melanoma) | growth (SK-MEL-28 melanoma) |
| --- | --- | --- | --- | --- | --- | --- | --- | --- | --- | --- |
| CCOc1ccc(/C=N/NC(=O)c2cccc3ccccc23)cc1OCC | 97.2% | 103% | 106% | 110% | 100% | 90.1% | 92.1% | 93.4% | 92.7% | 103% |
| CCCCCCCCCCCCCCCCCC1=NCCN1CS(=O)(=O)O | 41% | 2.18% (active) | 60.9% | 80.4% | 64.5% | 39% | 87.3% | 88.9% | -2.88% (active) | 103% |
| COc1cc(NC(C)CCCN)c2nc(C)ccc2c1OC (stereo not given) | 106% | 93.2% | 98.7% | 107% | 94.7% | 85.9% | 101% | 108% | 106% | 101% |
| CCCCCCCCCCCCCCCCNC(=S)N/N=C/c1ccc(O)cc1O | 50.7% | 37% | 113% | 89.1% | 59.6% | 63.5% | 63.4% | 56.5% | 60.6% | 88.7% |
| CCCC(C)c1cc(Cc2cc(Cl)cc(Cl)c2O)c(O)c(Cc2cc(Cl)cc(Cl)c2O)c1 (stereo not given) | 6.15% (active) | 14.4% | 12.2% | 24.2% | 7.55% (active) | 3.76% (active) | -58.5% (active) | -5.72% (active) | 5.31% (active) | 8.03% (active) |
| COc1cc(NC(C)CCCN)c2nccc(C)c2c1OC (stereo not given) | 84.4% | 57.9% | 103% | 97.6% | 64.5% | 72.3% | 86.8% | 97.2% | 58.5% | 117% |
| CC[N+](C)(C)N | 103% | 102% | 80.5% | 95.5% | 101% | 100% | 95.4% | 105% | 90.9% | 94.9% |
| CCCCN(CCCC)CCCNc1c2c(nc3ccc(Cl)cc13)CCCC2 | 74.2% | 45.7% | 88.4% | 102% | 101% | 95.5% | 106% | 108% | 90.4% | 108% |
| CN1C(=O)C(=Cc2coc3ccc(Br)cc3c2=O)C(=O)N(C)C1=O | 105% | 108% | 105% | 105% | 104% | 89.3% | 93.8% | 83.4% | 101% | 103% |
| CCCC(=O)NNc1[nH]c(-c2ccc(OC)cc2)cc1C(=O)OCC | 100% | 110% | 122% | 108% | 104% | 106% | 111% | 99.6% | 103% | 120% |
| CC(C)(C)C(=O)CCCCCCCC/C=C/CCCC(O)c1ccco1 (stereo not given) | 118% | 107% | 101% | 109% | 105% | 102% | 107% | 95.2% | 102% | 106% |
| CCN(CC)CCCNc1c2ccc(Cl)cc2nc2ccc(OC)cc12 | 1.74% (active) | -15.4% (active) | -44.9% (active) | 10.2% | -14.9% (active) | -34.6% (active) | -96.3% (active) | 50.3% | -43.1% (active) | -72.3% (active) |
| O=Nc1ccc(O)c2ccccc12 | 23.6% | 1.37% (active) | -64.5% (active) | 57.8% | -14% (active) | -10.5% (active) | -97.4% (active) | 15.8% | -1.33% (active) | 13.3% |
| CCn1cnc(C[C@H](NC(=O)[C@@H](NC(=O)Nc2cc(C(F)(F)F)cc(C(F)(F)F)c2)C(C)C)C(=O)OC)c1 | -78.6% [100 µM] (active) | -81% [100 µM] (active) | -100% [100 µM] (active) | -90.8% [100 µM] (active) | -94.3% [100 µM] (active) | -91.8% [100 µM] (active) | -98% [100 µM] (active) | -94.6% [100 µM] (active) | -86% [100 µM] (active) | -96% [100 µM] (active) |
| CC(C)(C)c1cc(C[P+](c2ccc(Cl)cc2)(c2ccc(Cl)cc2)c2ccc(Cl)cc2)cc(C(C)(C)C)c1O | 99.1% | 56.9% | 87.2% | 98% | 85.4% | 70% | 85.8% | 81.6% | 92.6% | 88% |
| NC(=O)CC(NC(=O)COc1ccc(Cl)cc1Cl)C(=O)O (stereo not given) | 112% | 107% | 102% | 103% | 101% | 94.2% | 98.8% | 98.6% | 97.1% | 109% |
| CC(=O)N1CCN(CCNC(=O)n2cc(-c3ccncc3)c(-c3ccc(O)c(Cl)c3)n2)CC1 | 118% | 103% | 81.4% | 120% | 110% | 171% | 107% | 91.3% | 109% | 85.5% |
| O=C(CCl)NC1c2ccccc2Oc2ccccc21 | 50.8% | 80.5% | 74.5% | 94.3% | 47.7% | 80.7% | 73.8% | 68.1% | -1.57% (active) | 92% |
| CCCCCCCCCCN1CC2CCCCC2C1 (stereo not given) | 35% | 19.8% | 66.3% | 79.7% | 53.4% | 48.4% | 49% | 89.4% | 47.1% | 90.6% |
| COC(=O)c1cc(Nc2ccc(O)c3c2C(=O)c2c([N+](=O)[O-])ccc(O)c2C3=O)cc(C(=O)OC)c1 | 16.3% | 36.5% | 59.1% | 76.9% | 74.8% | 70.9% | -49% (active) | 48.8% | 59.5% | 30.8% |
| O=C1Nc2c(c(=O)n(-c3ccccc3)c3ccccc23)C(c2ccc(Cl)cc2)N1 (stereo not given) | 90.4% | 106% | 80.7% | 60.4% | 85.9% | 105% | 80.4% | 62.8% | 36.4% | 90.9% |
| CC(C)(CNC1CCCCC1)OC(=O)c1ccccc1 | 97.7% | 95.5% | 105% | 103% | 100% | 91.6% | 97.7% | 106% | 96.7% | 114% |
| O=CN/N=C/c1ccc(Cl)c([N+](=O)[O-])c1 | 47.3% | 6.89% (active) | 62.2% | 32.5% | 11.9% | 1.87% (active) | 14.2% | 18% | 17% | 43% |
| CCOC(=O)C1=C(C(F)(F)F)NC(=O)NC1CN1C(=O)c2ccccc2C1=O (stereo not given) | 123% | 113% | 98.4% | 111% | 107% | 92% | 111% | 92.9% | 111% | 113% |
| COC(=O)[C@H](Cc1cn(C)cn1)NC(=O)[C@H](Cc1c[nH]c2ccccc12)NC(=O)Nc1cc(C(F)(F)F)cc(C(F)(F)F)c1 | 27.7% [100 µM] | -84.2% [100 µM] (active) | -85.5% [100 µM] (active) | -91% [100 µM] (active) | -89.5% [100 µM] (active) | -89.4% [100 µM] (active) | -51.3% [100 µM] (active) | -92.9% [100 µM] (active) | -83.5% [100 µM] (active) | -80.3% [100 µM] (active) |
| CC(C)OC(=O)Nn1cnc2ccccc21 | 120% | 111% | 128% | 111% | 106% | 101% | 108% | 107% | 114% | 128% |
| COc1ccc2c(c1)/C(=C/c1c(-c3cc(OC)c(OC)c(OC)c3)nc3sccn13)C(=O)N2 | 99.5% | 108% | 78.3% | 97.1% | 96.3% | 85% | 81.8% | 92.5% | 98.3% | 98.8% |
